# Data published in PubChem BioAssay (Tox21).
# Where “and” joins values, the source holds several entries; their conditions need not be identical. Equal values may be shown once. Some structures have more than one record in an assay (separate samples or runs), and their calls can disagree. Calls of active or inactive are those of the source. Where a call stands in place of a potency, no number is given. Unless noted, the call rests on the fitted dose curve; in most records, active means well fitted curve in the direction sought with a large enough effect in the repeat runs; inconclusive means weak or mixed curves; inactive means no such curve, though single readings can be large; an effect the other way counts as inactive or inconclusive.
# Tests used:
# [1] = qHTS assay to identify small molecule antagonists of the thyroid receptor (TR) signaling pathway - cell viability counter screen (AID 743064); further: nearly all actives have a fitted effect of over 50% in size; further: potency means the concentration at half of the fitted maximal effect
# Outline: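 GH3.TRE-Luc rat pituitary cells dosed after 4 hr plating, co-stimulated with T3 at 1 nM final, incubated 23.5 h at 37 C. Viability measured in the same wells by CellTiter-Fluor fluorescence after 30 min further at 37 C.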
# [2] = qHTS assay to identify small molecule antagonists of the thyroid receptor (TR) signaling pathway (AID 743065); further: nearly all actives have a fitted effect of over 55% in size; further: potency means the concentration at half of the fitted maximal effect
# Outline: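 Antagonism measured as loss of luciferase signal in GH3 cells stably carrying a TRE-luciferase reporter, co-treated with compound and T3 (1 nM final) for 23.5 h at 37 C. Viability was read in the same well by CellTiter-Fluor.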
# [3] = system: thyroid hormone receptor (rat, GH3 cells); test: qHTS assay to identify small molecule agonists of the thyroid receptor (TR) signaling pathway (AID 743066; calls by dose curve)
# [4] = qHTS assay to identify small molecule antagonists of the estrogen receptor alpha (ER-alpha) signaling pathway - cell viability counter screen (AID 743074; calls by dose curve;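 further: HEK293 cells carrying ER-alpha-UAS-bla reporter stimulated with 17beta-estradiol; nearly all actives have a fitted effect of over 45% in size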; further: potency means the concentration at half of the fitted maximal effect)
# [5] = target: Estrogen receptor (Homo sapiens) (UniProt P03372); test: qHTS assay to identify small molecule agonists of the estrogen receptor alpha (ER-alpha) signaling pathway (AID 743075; calls by dose curve;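 further: HEK293 GripTite cells with ER-alpha and UAS-driven beta-lactamase reporter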; further: potency means the concentration at half of the fitted maximal effect)
# [6] = target: Estrogen receptor (Homo sapiens) (UniProt P03372); test: qHTS assay to identify small molecule agonists of the estrogen receptor alpha (ER-alpha) signaling pathway using the BG1 cell line (AID 743079); further: nearly all actives have a fitted effect of over 20% in size
# [7] = qHTS assay to identify small molecule antagonists of the estrogen receptor alpha (ER-alpha) signaling pathway using the BG1 cell line (AID 743080; calls by dose curve;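 further: BG1 cells stimulated with 17beta-estradiol alongside compound; nearly all actives have a fitted effect of over 25% in size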; further: potency means the concentration at half of the fitted maximal effect)
# Outline: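 After 5 days in phenol-red-free 10% charcoal-stripped FBS medium, BG1-Luc-4E2 cells were seeded, left 24 h at 37 C, co-treated with compounds and 17beta-estradiol for 21.5 h, then assayed for viability and luciferase.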
# [8] = qHTS assay to identify small molecule antagonists of the estrogen receptor alpha (ER-alpha) signaling pathway using the BG1 cell line - cell viability counter screen (AID 743081);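 further: compound given together with 17beta-estradiol as the ER stimulus; nearly all actives have a fitted effect of over 45% in size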; further: potency means the concentration at half of the fitted maximal effect
# Aromatase (Homo sapiens) = Aromatase (Homo sapiens) (UniProt P11511); test: qHTS assay to identify aromatase inhibitors (AID 743083); further: nearly all actives have a fitted effect of over 55% in size; further: potency means the concentration at half of the fitted maximal effect
# [9] = qHTS assay to identify aromatase inhibitors - cell viability counter screen (AID 743084);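 further: cells stimulated with testosterone during compound exposure; nearly all actives have a fitted effect of over 55% in size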; further: potency means the concentration at half of the fitted maximal effect
# [10] = target: Aryl hydrocarbon receptor (Homo sapiens) (UniProt P35869); test: qHTS assay to identify small molecule that activate the aryl hydrocarbon receptor (AhR) signaling pathway (AID 743085); further: nearly all actives have a fitted effect of over 15% in size; further: potency means the concentration at half of the fitted maximal effect;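 on activation: HG2L7.5c1 human HepG2 liver cells with stably integrated DRE-driven firefly reporter; series mostly up to about 70 µM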
# Outline: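 HepG2 cells stably carrying a 20-DRE firefly luciferase reporter (HG2L7.5c1) treated with compound for 24 hr at 37C. Luciferase read by ONE-Glo luminescence, with CellTiter-Fluor viability read first.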
# [11] = target: Peroxisome proliferator-activated receptor gamma (Homo sapiens) (UniProt P37231); test: qHTS assay to identify small molecule agonists of the peroxisome proliferator-activated receptor gamma (PPARg) signaling pathway (AID 743094; active means well fitted activation curve with a large enough effect in the signal ratio in the repeat runs, not every such curve was filed as active; inconclusive means weak or mixed curves, or effect the other way; inactive means no such curve, though single readings can be large or run the other way; the % refers to the signal ratio; further: potency means the concentration at half of the fitted maximal effect)
# Outline: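 GeneBLAzer PPARg UAS-bla HEK293H cells carrying a stably integrated beta-lactamase reporter were pre-incubated 5 h at 37C, then exposed to compounds in DMSO for 17 h at 37C; LiveBLAzer B/G FRET substrate was added for 1 h at room temperature and fluorescence read.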
# [12] = qHTS assay for small molecule activators of the heat shock response signaling pathway - cell viability counter screen (AID 743209); further: nearly all actives have a fitted effect of over 50% in size; further: potency means the concentration at half of the fitted maximal effect
# Outline: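 CellSensor HSE-bla HeLa cells, plated overnight at 37 C/5% CO2, were exposed to compounds in DMSO for 5 h at 37 C. Viability was then read in the same wells by CellTiter-Glo luminescence after 30 min at room temperature.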
# [13] = qHTS assay for small molecule activators of the heat shock response signaling pathway (AID 743210; active means well fitted activation curve with a large enough effect in the signal ratio in the repeat runs, with a control signal flat, not every such curve was filed as active; inconclusive means weak or mixed curves; the % refers to the signal ratio; further: potency means the concentration at half of the fitted maximal effect;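 on activation: HeLa cells with beta-lactamase reporter driven by heat shock elements; series mostly up to about 63 µM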)
# Outline: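 HeLa HSE-bla cells, overnight plating; cpd in DMSO 5 h, 37 C; LiveBLAzer B/G FRET substrate 2.5 h RT; fluorescence intensity read.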
# [14] = qHTS assay to identify small molecule that activate the aryl hydrocarbon receptor (AhR) signaling pathway - cell viability counter screen (AID 743086); further: nearly all actives have a fitted effect of over 45% in size; further: potency means the concentration at half of the fitted maximal effect
# Outline: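 Cytotoxicity counter screen: CellTiter-Fluor signal (30 min, 37 C) in 4000 HepG2 cells/well carrying the DRE-luciferase reporter, following 24 h compound exposure at 37 C.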
# [15] = qHTS assay to identify small molecule antagonists of the peroxisome proliferator-activated receptor gamma (PPARg) signaling pathway - cell viability counter screen (AID 743194); further: nearly all actives have a fitted effect of over 55% in size; further: potency means the concentration at half of the fitted maximal effect
# Outline: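 Viability was measured as CellTiter-Glo luminescence in GeneBLAzer PPARg UAS-bla HEK293H cells. These cells had been exposed 17 h at 37 C to compounds together with rosiglitazone at 50 nM final, with the beta-lactamase readout taken in the same wells.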
# [16] = qHTS assay for small molecule agonists of the antioxidant response element (ARE) signaling pathway - cell viability counter screen (AID 743203; calls by dose curve; further: nearly all actives have a fitted effect of over 55% in size; further: potency means the concentration at half of the fitted maximal effect)
# Outline: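 CellSensor ARE-bla HepG2 cells, 2,000 per well, rested 5 hrs at 37C/5% CO2, then exposed to compound in DMSO for 16 hrs; viability read as CellTiter-Glo luminescence after 30 min at room temperature, in the reporter wells.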
# [17] = target: Estrogen receptor (Homo sapiens) (UniProt P03372); test: qHTS assay to identify small molecule antagonists of the estrogen receptor alpha (ER-alpha) signaling pathway (AID 743069; active means well fitted curve in the direction sought with a large enough effect in the signal ratio in the repeat runs, not every such curve was filed as active; inconclusive means weak or mixed curves, or effect the other way; inactive means no such curve, though single readings can be large or run the other way; the % refers to the signal ratio; further: potency means the concentration at half of the fitted maximal effect)
# Outline: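 ER-alpha-UAS-bla GripTite HEK293 line; 2% charcoal-stripped FBS overnight; plated, 4 hr 37C/5% CO2; cpd in DMSO + 17beta-estradiol, 18 hr 37C; LiveBLAzer B/G FRET substrate 2 hr RT; fluorescence intensity.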
# [18] = target: Peroxisome proliferator-activated receptor gamma (Homo sapiens) (UniProt P37231); test: qHTS assay to identify small molecule antagonists of the peroxisome proliferator-activated receptor gamma (PPARg) signaling pathway (AID 743191; calls by dose curve; further: series mostly up to about 63 µM; nearly all actives have a fitted effect of over 30% in size)
# Outline: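 Beta-lactamase reporter under UAS control in HEK293H PPARg-bla cells; compound treatment 17 h at 37C. Read-out: fluorescence intensity after 1 h room-temperature incubation with LiveBLAzer B/G FRET substrate.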
# [19] = qHTS assay for small molecule agonists of the antioxidant response element (ARE) signaling pathway (AID 743202; active means well fitted activation curve with a large enough effect in the signal ratio in the repeat runs, not every such curve was filed as active; inconclusive means weak or mixed curves, or effect the other way; inactive means no such curve, though single readings can be large or run the other way; the % refers to the signal ratio; further: potency means the concentration at half of the fitted maximal effect)
# Outline: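 Quantitative high-throughput format in HepG2 cells bearing an integrated ARE-beta-lactamase reporter. Compound exposure lasted 16 h at 37 C, and fluorescence was read 2 h after adding LiveBLAzer B/G substrate at room temperature.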
# Sequence of Aromatase (Homo sapiens) (P11511 whole entry, looked up): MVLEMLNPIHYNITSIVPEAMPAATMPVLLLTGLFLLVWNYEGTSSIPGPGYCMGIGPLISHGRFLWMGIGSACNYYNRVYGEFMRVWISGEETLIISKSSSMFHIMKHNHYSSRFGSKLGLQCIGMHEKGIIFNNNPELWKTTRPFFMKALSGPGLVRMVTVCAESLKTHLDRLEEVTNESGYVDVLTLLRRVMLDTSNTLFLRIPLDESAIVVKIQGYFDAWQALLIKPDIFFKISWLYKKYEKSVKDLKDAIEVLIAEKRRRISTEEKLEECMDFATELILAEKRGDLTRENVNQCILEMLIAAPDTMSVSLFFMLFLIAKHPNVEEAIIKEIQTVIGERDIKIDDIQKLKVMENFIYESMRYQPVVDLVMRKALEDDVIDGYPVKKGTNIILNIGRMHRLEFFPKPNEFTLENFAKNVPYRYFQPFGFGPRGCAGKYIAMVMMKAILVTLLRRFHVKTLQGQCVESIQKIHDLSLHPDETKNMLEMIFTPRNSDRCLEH
# Sequence of Estrogen receptor (Homo sapiens) (P03372 whole entry, looked up): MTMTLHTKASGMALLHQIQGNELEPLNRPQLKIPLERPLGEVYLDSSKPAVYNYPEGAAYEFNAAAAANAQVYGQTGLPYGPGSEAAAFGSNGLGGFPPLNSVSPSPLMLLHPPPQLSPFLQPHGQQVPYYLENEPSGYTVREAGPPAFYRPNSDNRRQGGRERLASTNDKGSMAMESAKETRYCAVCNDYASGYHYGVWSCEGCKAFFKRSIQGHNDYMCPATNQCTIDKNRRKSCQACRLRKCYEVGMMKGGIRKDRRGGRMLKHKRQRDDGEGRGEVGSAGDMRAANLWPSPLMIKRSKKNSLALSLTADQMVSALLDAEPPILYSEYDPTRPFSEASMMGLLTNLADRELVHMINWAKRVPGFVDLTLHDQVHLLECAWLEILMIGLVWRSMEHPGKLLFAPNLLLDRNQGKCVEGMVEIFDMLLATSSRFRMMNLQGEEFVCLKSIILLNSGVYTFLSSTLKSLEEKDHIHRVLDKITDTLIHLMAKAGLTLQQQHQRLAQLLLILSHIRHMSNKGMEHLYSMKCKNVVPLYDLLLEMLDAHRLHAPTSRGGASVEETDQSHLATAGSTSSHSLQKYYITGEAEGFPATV
# Sequence of Peroxisome proliferator-activated receptor gamma (Homo sapiens) (P37231 whole entry, looked up): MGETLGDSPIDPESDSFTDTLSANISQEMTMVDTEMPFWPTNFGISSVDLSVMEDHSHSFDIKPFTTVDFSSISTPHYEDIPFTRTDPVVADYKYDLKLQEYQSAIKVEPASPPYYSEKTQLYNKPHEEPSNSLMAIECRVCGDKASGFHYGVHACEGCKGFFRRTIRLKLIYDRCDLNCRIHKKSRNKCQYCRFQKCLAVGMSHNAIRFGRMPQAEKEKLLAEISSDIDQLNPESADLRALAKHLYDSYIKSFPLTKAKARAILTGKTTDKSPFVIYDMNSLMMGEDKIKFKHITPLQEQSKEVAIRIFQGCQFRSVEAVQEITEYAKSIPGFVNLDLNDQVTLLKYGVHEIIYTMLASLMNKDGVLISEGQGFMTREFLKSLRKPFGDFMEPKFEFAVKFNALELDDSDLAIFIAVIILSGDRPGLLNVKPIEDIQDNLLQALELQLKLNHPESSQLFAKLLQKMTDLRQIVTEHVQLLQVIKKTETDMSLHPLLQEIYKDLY
# Sequence of Aryl hydrocarbon receptor (Homo sapiens) (P35869 whole entry, looked up): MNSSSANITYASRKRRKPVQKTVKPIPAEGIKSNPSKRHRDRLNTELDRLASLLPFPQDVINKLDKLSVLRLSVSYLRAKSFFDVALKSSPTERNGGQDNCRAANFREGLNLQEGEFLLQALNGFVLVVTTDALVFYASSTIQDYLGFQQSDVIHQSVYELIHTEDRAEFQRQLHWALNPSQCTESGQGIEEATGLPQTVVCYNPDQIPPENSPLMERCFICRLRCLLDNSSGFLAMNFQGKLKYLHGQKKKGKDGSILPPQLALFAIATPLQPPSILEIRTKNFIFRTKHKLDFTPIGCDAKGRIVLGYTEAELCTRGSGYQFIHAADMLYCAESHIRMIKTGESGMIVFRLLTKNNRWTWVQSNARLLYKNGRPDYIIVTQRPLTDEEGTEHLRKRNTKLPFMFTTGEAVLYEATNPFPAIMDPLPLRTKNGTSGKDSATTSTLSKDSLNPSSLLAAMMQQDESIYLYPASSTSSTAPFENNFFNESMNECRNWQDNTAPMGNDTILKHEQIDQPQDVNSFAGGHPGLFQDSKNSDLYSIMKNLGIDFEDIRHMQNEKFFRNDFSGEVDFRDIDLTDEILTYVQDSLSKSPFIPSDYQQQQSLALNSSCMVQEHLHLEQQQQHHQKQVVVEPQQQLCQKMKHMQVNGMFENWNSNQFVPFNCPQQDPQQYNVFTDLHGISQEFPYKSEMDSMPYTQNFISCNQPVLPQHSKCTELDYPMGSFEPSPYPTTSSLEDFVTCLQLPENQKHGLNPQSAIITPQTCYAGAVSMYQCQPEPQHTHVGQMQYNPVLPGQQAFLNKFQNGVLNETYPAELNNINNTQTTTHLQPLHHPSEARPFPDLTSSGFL
SMILES,Potency [1],Potency [2],outcome [3],Potency [4],Potency [5],Potency [6],Potency [7],Potency [8],Potency (Aromatase (Homo sapiens)),Potency [9],Potency [10],Potency [11],Potency [12],Potency [13],Potency [14],Potency [15],Potency [16],Potency [17],Potency [18],Potency [19]
CCC(CC)(CC(=O)Nc1cccc(/C=C/c2nc(C3CCC3)cs2)c1)C(=O)O,inactive,inactive,inactive,inactive,inactive,inactive,inactive,inactive,inactive,inactive,8.41 µM (active),inactive,inactive,inactive,–,–,–,–,–,–
CCCCNS(=O)(=O)c1ccc(C)cc1,inactive,inactive,inactive,inactive,inactive,inactive,inactive,inactive,–,inactive,inactive,inactive,inactive,inactive,inactive,inactive,inactive,–,–,–
CC(CO)Oc1ccccc1 (centres undefined),inactive,–,inactive,inactive,inactive,inactive,inactive,inactive,inactive,–,inactive,inactive,inactive,inactive,inactive,inactive,inactive,inactive,inactive,inactive
CCCCCCCCCCCCOC(=O)c1ccc(O)cc1,30.9 µM (active),27.5 µM (active),–,inactive,inactive,inactive,–,inactive,30.9 µM (active),–,inactive,inactive,–,–,inactive,–,61.6 µM (active),44 µM [inconclusive] (active),–,–
CCCCC/C=C\C/C=C\CCCCCCCC(=O)O,inactive,–,inactive,inactive,inactive,inactive,inactive,inactive,inactive,inactive,inactive,inactive,42.9 µM (active),–,–,inactive,inactive,inactive,–,61.1 µM (active)
OCCN1CCN(CCCN2c3ccccc3Sc3ccc(C(F)(F)F)cc32)CC1,6.68 µM (active),6.68 µM (active),–,inactive,inactive,inactive,inactive,inactive,–,–,inactive,–,inactive,inactive,–,–,29.8 µM (active),–,–,–
CN(C)c1ccc(C(=C2C=CC(=[N+](C)C)C=C2)c2ccc(N(C)C)cc2)cc1,1.88 µM (active) and 859 nM (active) and 8.63 µM (active),1.33 µM (active) and 431 nM (active) and 545 nM (active),–,10.7 µM (active) and 8.67 µM (active) and 24.5 µM (active),3.07 µM [inconclusive] (active),–,2.42 µM (active) and 3.86 µM (active),13.3 µM (active) and 12.1 µM (active) and 24.3 µM (active),2.98 µM (active) and 608 nM (active) and 864 nM (active),10.6 µM (active) and 3.05 µM (active) and 7.7 µM (active),2.42 µM (active),8.49 µM (active),1.73 µM (active) and 4.36 µM (active) and 6.68 µM (active),–,9.44 µM (active) and 19.2 µM (active) and 24.3 µM (active),1.94 µM (active) and 1.95 µM (active) and 5.96 µM (active),9.64 µM (active) and 10.9 µM (active) and 11.9 µM (active),–,–,–
ClCCl,inactive,–,inactive,inactive,inactive,inactive,inactive,inactive,inactive,inactive,inactive,inactive,inactive,inactive,inactive,inactive,inactive,inactive,–,inactive
O=C1CCc2ccc(OCCCCN3CCN(c4cccc(Cl)c4Cl)CC3)cc2N1,11.9 µM (active),11.9 µM (active),–,23.9 µM (active),–,–,–,–,inactive,inactive,inactive,–,26.6 µM (active),–,inactive,15 µM (active),16.8 µM (active),–,–,–
COc1cccc(OC)c1C(=O)O,inactive,inactive,inactive,inactive,–,–,–,inactive,–,–,–,–,inactive,inactive,inactive,–,inactive,–,–,inactive
NC(=S)NC(N)=S,inactive,–,inactive,inactive,inactive,inactive,inactive,inactive,inactive,inactive,inactive,inactive,inactive,34.7 µM (active),inactive,inactive,inactive,inactive,inactive,inactive
CCCCCCCCCCCCOCCOCCOCCOCCOCCOCCOCCOCCOCCO,9.44 µM (active),8.41 µM (active),–,10.7 µM (active),inactive,–,5.96 µM (active),23.7 µM (active),10.6 µM (active),inactive,–,–,29.8 µM (active),–,–,–,–,–,–,–
CC(C)OC(=O)C(O)(CC(=O)O)CC(=O)O,inactive,inactive,–,inactive,inactive,inactive,inactive,inactive,inactive,inactive,inactive,inactive,inactive,inactive,inactive,–,–,–,–,inactive
CN1CCCCC1CCN1c2ccccc2Sc2ccc(S(C)=O)cc21 (centres undefined),inactive and 13.3 µM (active),–,inactive,inactive,inactive,inactive,inactive,inactive,inactive,inactive,inactive,inactive,inactive,inactive,inactive,inactive,inactive,inactive,–,inactive
O=C1NC(=O)[C@@H]2CC=CC[C@H]12,inactive,inactive,inactive,inactive,–,–,–,inactive,–,–,–,–,inactive,inactive,–,inactive,inactive,–,–,–
